Source: PubChem BioAssay (National Center for Advancing Translational Sciences (NCATS))
Rows were chosen to be rich in hits. Some 2.3% of all compounds tested hit in one or more screens of this group.
HTT aggregate: reduces HttQ103-GFP aggregates in PC12 cells; Potency, µM (series often up to 46.1 µM), most hits filed as inhibitors; 220,000 tested, 1.1% active; PC12 HttQ103-GFP aggregates, Acumen cytometry, 40 h; further: nearly all actives have a fitted effect of over 60% in size
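Inducible Q103 Huntingtin exon 1–GFP PC12 line, 1500 cells/well in phenol red free DMEM with 5% equine and 5% calf serum. Tebufenozide 100 nM induced expression; compounds titrated; aggregates quantified by cytometry.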
JMJD2E inh: inhibitors of human JMJD2E histone demethylase; B2RXH2; JMJD2E catalytic domain, FDH-coupled NADH fluorescence (FDH is formaldehyde dehydrogenase); Potency, µM (titrated, usually from 57.1 µM), most hits filed as inhibitors; 230,000 tested, 1.6% active; AID 2147; active means well fitted inhibition curve with a large enough effect, not every such curve was filed as active; inconclusive means small, poorly fitted or top-dose-only effect, or another doubt; inactive means no such curve, though single readings can be large or run the other way; further: nearly all actives have a fitted effect of over 50% in size
Target sequence (B2RXH2 1-337 limits assumed): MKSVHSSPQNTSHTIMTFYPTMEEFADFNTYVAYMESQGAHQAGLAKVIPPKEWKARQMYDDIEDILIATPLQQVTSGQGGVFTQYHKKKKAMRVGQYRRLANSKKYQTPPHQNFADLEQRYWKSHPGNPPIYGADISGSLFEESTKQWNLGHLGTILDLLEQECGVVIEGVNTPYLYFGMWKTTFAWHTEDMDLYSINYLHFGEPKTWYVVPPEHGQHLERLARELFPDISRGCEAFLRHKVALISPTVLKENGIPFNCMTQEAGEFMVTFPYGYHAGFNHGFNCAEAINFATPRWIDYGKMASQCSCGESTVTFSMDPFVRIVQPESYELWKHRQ
HTT ATP protect: protects HTT-Q103 PC12 cells, measured by ATP; AID 1471; 230,000 tested, 0.14% active; Potency, µM (series often up to 56.4 µM), actives largely listed as activators; PC12 HTT-Q103 induced, cytoprotection, ATP luminescence, 40 h; further: nearly all actives have a fitted effect of over 45% in size
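Compounds added alongside 100 nM tebufenozide, which induces toxic Q103 huntingtin exon 1-GFP in stable PC12 cells; surviving cells quantified by luminescent ATP measurement. Medium: phenol red-free DMEM, 5% equine and 5% calf serum.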
GoLoco inh red: blocks human Gai1 binding to RGS12 GoLoco peptide, red readout. Gai1:RGS12 GoLoco peptide FP, rhodamine, 10 min. AID 880. 230,000 tested, 0.44% active. Potency, µM (titrated, usually from 61.6 µM), usual class: inhibitors; active means well fitted inhibition curve with a large enough effect, not every such curve was filed as active; inactive means no such curve, though single readings can be large or run the other way; further: nearly all actives have a fitted effect of over 30% in size
Target sequence (P63096 whole entry, looked up): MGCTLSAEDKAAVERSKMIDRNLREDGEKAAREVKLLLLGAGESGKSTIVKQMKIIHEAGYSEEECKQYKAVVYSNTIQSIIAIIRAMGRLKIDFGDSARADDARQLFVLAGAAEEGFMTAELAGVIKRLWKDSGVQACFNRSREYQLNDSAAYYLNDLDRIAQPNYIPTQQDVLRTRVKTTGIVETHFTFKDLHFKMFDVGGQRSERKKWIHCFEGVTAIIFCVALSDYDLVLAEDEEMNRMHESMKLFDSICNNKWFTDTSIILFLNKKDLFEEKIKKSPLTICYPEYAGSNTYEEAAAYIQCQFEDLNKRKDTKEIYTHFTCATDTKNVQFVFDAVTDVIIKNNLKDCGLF
VDR inhibitor: blocks the human vitamin D receptor. P11473. VDR-SRC2-3 peptide fluorescence polarization, 2 h. Potency, µM, hits mostly inhibitors. 400,000 tested, 0.93% active. AID 504847
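The screen uses fluorescence polarization to detect compounds that interfere with recruitment of the SRC2-3 coactivator peptide to VDR; plates are read after 2 h at room temperature.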
Coupling enz: inhibits coupling enzyme system, counter-screen for aldolase hits | coupling enzyme system counterscreen, AmpLite Red fluorescence | activity change, negative = inhibition, % at 58.2 µM, hits read low | 290,000 tested, 0.67% active; in the data active means activity change below about -30%
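Coupling enzymes only (glyceraldehyde-3-phosphate) + compound, at 57.5 uM final, 10 min RT; add substrate/coupling/AmpLite Red mix, 20 min RT; fluorescence ex 525/em 598 nm. Actives flag coupling-system interference.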
Numbers stand for hits; . = inactive; ? = inconclusive; / = not tested or not shown; [ ] = dose if it differs, or a comment. Unless noted, the call rests on the fitted dose curve; in most records, active means well fitted curve in the direction sought with a large enough effect; inconclusive means small, poorly fitted or top-dose-only effect, or another doubt; inactive means no such curve, though single readings can be large; an effect the other way counts as inactive or inconclusive.

SMILES	HTT aggregate	JMJD2E inh	HTT ATP protect	GoLoco inh red	VDR inhibitor	Coupling enz
Cn1cnc2c(ncn2[C@@H]2O[C@H](CO)[C@@H](O)[C@H]2O)c1=N	/	/	.	.	.	/
O=C(O)c1ccccc1Cc1ccc2c(c1)CCCC2	/	/	/	/	.	/
CC(C)(C)c1ccc(S(=O)(=O)/N=C2\C=C(NS(=O)(=O)c3ccccc3)C(=O)c3ccccc32)cc1	/	/	/	/	?	-34.6
COc1ccc(-c2ccccc2C2NC(C(=O)O)CCC2C)cc1 (stereo unspecified)	/	/	.[10 µM]	/	/	.
Oc1c(CN2CCOCC2)cc(CN2CCOCC2)c(O)c1O	/	/	/	/	20µM	/
Cc1ccc2cc(CN(Cc3ccccc3)Cc3nnnn3C3CCCC3)c(=O)[nH]c2c1	?	?	.[10 µM]	.	.	.
N#CC1=C(N)N(c2ccc(Br)cc2)C2=C(C(=O)CCC2)C1c1cccnc1 (stereo unspecified)	.	.	.	.	?	-44
CO/N=C(\C)CCN1CCCc2nc(C)c(C)cc21	/	/	.[10 µM]	/	/	.
CCOC(=O)/C(C#N)=C/c1ccc(OC(=O)c2ccco2)c(OCC)c1	8.91µM	.	.[10 µM]	/	.	.
CCc1ccc(CSc2nc(-c3ccccc3OC)nc3c2Cc2c(CO)cnc(C)c2O3)cc1	/	/	/	/	.	/
COc1ccc(-c2cc3ccc(O)c(CN4CCOCC4)c3oc2=O)cc1OC	/	/	/	/	.	/
CCCn1c(-c2ccc(F)cc2)nc2c(NCCCN3CCOCC3)nc(C)nc21	/	?	.	.	/	.
CCOC(=O)C(C(=O)OCC)C(C(=O)OCC)N1CCOCC1 (stereo unspecified)	.	.	.	14µM	40µM	.
CC(=O)C1(O)Cc2c(O)c3c(c(O)c2C(OC2CC(N)C(O)C(C)O2)C1)C(=O)c1c(O)cccc1C3=O (stereo unspecified)	1µM	/	.	/	.	/
Nc1nc2c(s1)COc1ccccc1-2	.[9.22 µM]	?	.[10 µM]	.	?	.
COc1ccc(C(=O)c2ccccc2)c2c(O)ccc(C(=O)c3ccccc3)c12	3.5µM	.	.	.	.	.
O=c1cc(CO)oc(C(Nc2ccccn2)c2ccc(F)cc2)c1O (stereo unspecified)	.	?	.[10 µM]	.	28µM	.
CCOc1ccc(C2C(C(=O)Nc3ccccc3)=C(C)Nc3nc(-c4ccccc4)nn32)cc1OC (stereo unspecified)	/	/	/	/	.	/
O=C(CNC(=O)c1ccccc1F)N/N=C/c1cc(Br)ccc1OC(=O)/C=C/c1ccco1	10µM	?	/	.	.	.
COc1ccccc1N(C)S(=O)(=O)c1ccc(C(=O)N(C)Cc2ccc(Cl)s2)cc1	/	/	/	/	.	/
Cn1c(=O)c2c(nc(Oc3ccc(-c4ccccc4)cc3)n2C)n(C)c1=O	2.8µM	.	.	.	.	.
COc1ccc(-n2nc(C#N)c(Cl)cc2=O)cc1	25µM	.	.[10 µM]	.	?	.
COc1ccc(NC(=O)CCC(=O)c2ccc(F)cc2)cc1	/	/	/	/	.	/
COc1ccc(CNC(=O)CCCc2cn(C)c3ccccc23)c(OC)c1	/	/	/	/	.	/
CCOC(=O)N1CCC(N(CCOC)C(=S)Nc2cccc(SC)c2)CC1	.	.	?	.	.	.
SMILES	HTT aggregate	JMJD2E inh	HTT ATP protect	GoLoco inh red	VDR inhibitor	Coupling enz
Cc1ccc(-n2nc(C)c3c(C)cc(=O)n(CC(=O)NCc4ccc(OC(C)C)cc4)c32)cc1	/	/	/	/	.	/
Cn1c(NNC(=O)c2ccccc2F)cc(=O)n(C)c1=O	.[9.22 µM]	.	.[10 µM]	.	.	-30.2
O=[N+]([O-])c1ccc(NC(=S)N2CCN(c3ccc(F)cc3)CC2)cc1	?	.	.	.	.	.
CC(C)OC(=O)CC(=O)CSc1nc2c(c(-c3cccs3)c1C#N)CCC2	11µM	?	.[1.9 µM]	.	.	.
Cc1ccc(CNC(=O)CCS(=O)(=O)c2ccc(Br)cc2)cc1	.	11µM	.	.	.	.
Cc1ccccc1NC(=O)C(=Cc1ccc(C(=O)O)cc1)C(=O)Nc1ccccc1C	6.3µM	.	.[10 µM]	.	.	.
CC1CCC2C(=O)OC(COc3ccc(C(C)(C)C)cc3)CN2C1c1ccc(Br)cc1 (stereo unspecified)	/	/	?	/	/	.
CC(C)CNC(=S)N1CCN(C)CC1	.	.	.	.	.	.
C=C[C@]1(C)CC(=O)[C@@]2(O)[C@@]3(C)C(O)CCC(C)(C)C3C(O)C(OC(C)=O)[C@@]2(C)O1 (stereo partly specified)	/	.	.	.	.	.
Cc1nc2c(s1)sc1ccccc12	.	.	.	.	.	.
CCOC(=O)c1c(C)oc2c1c(C(c1ccccc1)N1CCOCC1)c(O)c1ccccc12 (stereo unspecified)	.	.	.	.	.	-42.0
Cc1ccc2[nH]c3c(c2c1)CN(C(=O)CN1CCSCC1)CC3	.	.	.	.	/	.
Cn1c(SCCOc2ccccc2Cl)nnc1-c1ccncc1	0.79µM	.	.	.	.	.
COc1ccc(NS(=O)(=O)c2ccc3c(c2)Cc2ccccc2-3)cn1	11µM	.	.	.	.	.
O=C(Nc1ccccc1)c1cccc2c(=O)c3c([nH]c12)CCCC3	/	/	/	/	.	/
Cc1ccc(NS(=O)(=O)c2cc(C(=O)N(C)C3CCN(C)CC3)ccc2Cl)cc1Cl	/	/	/	/	.	/
COc1ccc(CNC(=O)c2ccc(-c3ccccc3)cc2)cc1	.	.	.	.	.	.
O=C(CCN1C(=O)/C(=C/c2ccccc2Cl)SC1=S)Nc1ccccc1C(=O)O	/	/	/	/	79µM	.
CCOC(=O)C1=C(N)OC2=C(C(=O)CCC2)C1c1cccs1 (stereo unspecified)	.	.	.	.	.	-40
CCCCc1ccc(NC(=O)Cn2cnc3c2c(=O)n(C)c(=O)n3C)cc1	/	/	/	/	.	/
COC(=O)c1ccccc1NC(=O)C1=C(C)C(=O)OC12CCCCCC2	/	/	/	/	.	/
CCOc1ccc(CCNC(=O)c2ccc(OCc3c(C)noc3C)cc2)cc1OCC	/	/	/	/	.	/
Cc1ccc(NC(=O)c2cccc(N3CCCS3(=O)=O)c2)cc1	/	/	/	/	.	/
Cc1cc(/C=C2\NC(=O)NC2=O)c(C)n1-c1ccc(N2CCOCC2)cc1	.[9.22 µM]	16µM	.[10 µM]	.	.	.
CC(=O)c1c(C)oc2c1C(=O)c1ccccc1C2=O	7.08µM	.	.[10 µM]	.	.	-41.3
Cc1cc(/C=N/n2cnnc2)c(C)n1-c1ccc(OCc2ccccc2F)cc1	10µM	.	.	.	.	.
O=C(CSc1n[nH]c(-c2ccccc2)n1)c1ccc(O)c(O)c1	.	28µM	.[10 µM]	.	.	.
